The panel holds about 83,000 compounds, 20% with a hit somewhere; the sample as a whole holds those more often.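 Negative percent growth values reflect cell death: -40 means 40% of the cells present at the start died, and -100 means all died.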 A number with no mark means an inactive call. The source made the active and inactive calls. Rule for the calls: active = growth percent below 10; inactive = the rest.
Assays:
Assay in all cases: NCI-60 one-dose screen, 48 h (100 = growth as untreated, 0 = no growth, -100 = all killed)
Details in all cases: 10 µM unless noted
NCI-H23 lung = system: NCI-H23 lung
NCI-H226 lung = system: NCI-H226 lung
NCI-H322M lung = system: NCI-H322M lung
HOP-62 NSCLC = system: HOP-62 NSCLC
NCI-H460 lung = system: NCI-H460 lung
HOP-92 NSCLC = system: HOP-92 NSCLC
NCI-H522 lung = system: NCI-H522 lung
A549/ATCC NSCLC = system: A549/ATCC NSCLC
786-0 renal = system: 786-0 renal
COLO 205 colon = system: COLO 205 colon
DU-145 prostate = system: DU-145 prostate
K-562 leukemia = system: K-562 leukemia
MALME-3M melanoma = system: MALME-3M melanoma
MDA-MB-231 breast = system: MDA-MB-231 breast
RXF 393 renal = system: RXF 393 renal
SF-268 CNS = system: SF-268 CNS
SF-295 CNS = system: SF-295 CNS
SF-539 CNS = system: SF-539 CNS
UACC-257 melanoma = system: UACC-257 melanoma
M14 melanoma = system: M14 melanoma

| Compound | growth (NCI-H23 lung) [%] | growth (NCI-H226 lung) | growth (NCI-H322M lung) [%] | growth (HOP-62 NSCLC) [%] | growth (NCI-H460 lung) | growth (HOP-92 NSCLC) | growth (NCI-H522 lung) | growth (A549/ATCC NSCLC) | growth (786-0 renal) | growth (COLO 205 colon) | growth (DU-145 prostate) | growth (K-562 leukemia) | growth (MALME-3M melanoma) | growth (MDA-MB-231 breast) | growth (RXF 393 renal) | growth (SF-268 CNS) [%] | growth (SF-295 CNS) | growth (SF-539 CNS) | growth (UACC-257 melanoma) | growth (M14 melanoma) |
| --- | --- | --- | --- | --- | --- | --- | --- | --- | --- | --- | --- | --- | --- | --- | --- | --- | --- | --- | --- | --- |
| CCOC(=O)c1[nH]c(C)c(C(=O)OCc2ccccc2C#N)c1C | 69 | 100% | 88.4 | 68.7 | 83.4% | 47.4% | 51.8% | 83.6% | 61.2% | 89.8% | 87.2% | 25.6% | 66.5% | 73.9% | 58.3% | 72.9 | 75.2% | 16.2% | 114% | 58.9% |
| CC(=O)CC(c1ccccc1)c1c(C)[nH]c2ccccc12 (stereo not given) | 81.9 | 89.7% | 100 | 93.1 | 106% | 94.3% | 94.4% | 99.5% | 104% | 107% | 110% | 87.2% | 100% | 103% | 104% | 94.8 | 102% | 93.4% | 94.8% | 94.4% |
| CCOC(=O)Cn1c(C)c(/C=N/NC(=O)c2cc3c(ccc4ccccc43)o2)c2ccccc21 | 27.7 | 19.4% | 41.5 | 26.5 | 5.99% (active) | 60.5% | -25.5% (active) | 21.8% | 20.7% | -39.9% (active) | 11.2% | 10.9% | 70.8% | 38.8% | -11.1% (active) | 35.7 | 19.3% | -14.1% (active) | 41.5% | 16.8% |
| Cc1cccc2c3c(sc12)C(c1ccc(Cl)cc1)C(C#N)=C(N)O3 (stereo not given) | 21.4 | 26.4% | 49.1 | 38.7 | 9.2% (active) | 89.7% | 13.7% | 30.1% | 29% | -21.2% (active) | 17.6% | 5.28% (active) | 61.9% | 26.1% | -7.02% (active) | 44.8 | 1.66% (active) | -14.5% (active) | 69.5% | 9.67% (active) |
| COc1cc(C)c(Cc2cnc(N)nc2N)cc1OC | 101 | 93.9% | 103 | 97.1 | 111% | 88.9% | 95.9% | 103% | 103% | 117% | 120% | 110% | 99.3% | 109% | 123% | 108 | 103% | 98.6% | 111% | 105% |
| Cc1nn(-c2ccccc2)c2c1N=c1s/c(=C\c3ccc(C(F)(F)F)cc3)c(=O)n1CN2 | 51.1 | 61% | 75.7 | 87.7 | 53.8% | 56.4% | 40.5% | 5.73% (active) | 73.2% | 85.6% | 117% | 93.1% | 83.1% | 56.2% | 49.7% | 101 | 84% | 67.8% | -1.84% (active) | 69.4% |
| NCCNc1nc2ccccc2c2c(=O)c3cccc(F)c3sc12 | 70 | 78.5% | 64.7 | 58 | 13.8% | 59.9% | 59.2% | 41.1% | 76.7% | 26.6% | 37% | 17.2% | 88.4% | 44.7% | 83.3% | 61.6 | 91.7% | 59.2% | 101% | 83.3% |
| Fc1cc(-c2nnc3sc(-c4ccc(Cl)cc4Cl)nn23)c(Cl)cc1Cl | 83 | 97.6% | 89.7 | 97.9 | 57.6% | 81.5% | 86.6% | 66.3% | 59.6% | 72.3% | 92.7% | 107% | 52.3% | 74.8% | 65.4% | 71.5 | 78.4% | 108% | 85.1% | 97.5% |
| CSc1ncccc1C(=O)OCC(=O)Nc1oc(C)c2c(C)n[nH]c(=O)c12 | 99.3 | 86.3% | 104 | 105 | 108% | 73.4% | 84.2% | 103% | 91.6% | 122% | 103% | 87.8% | 106% | 109% | 92.1% | 105 | 95% | 99.7% | 103% | 110% |
| Cc1nc2nc(SCC(=O)O)[nH]c2c(=O)[nH]1 | 98.8 | 101% | 105 | 96.7 | 104% | 95.3% | 78.6% | 86.6% | 104% | 109% | 113% | 94.9% | 112% | 110% | 109% | 108 | 97.9% | 97.6% | 96.7% | 102% |
| C=C1C(=O)O[C@H]2[C@H]1CC/C(COC(=O)CCSSCCC(=O)OC/C1=C/CC[C@@]3(C)O[C@H]3[C@H]3OC(=O)C(=C)[C@@H]3CC1)=C\CC[C@@]1(C)O[C@@H]21 | 26.4 | 78.1% | 94.6 | 72.3 | 64% | -57.7% (active) | -79.8% (active) | 60.8% | -70.9% (active) | -72.5% (active) | 10.7% | -1.59% (active) | -27.1% (active) | -83.7% (active) | -93.6% (active) | 24.8 | 72.9% | -63.4% (active) | -7.74% (active) | -10.1% (active) |
| CCCCCCNC(=O)Oc1ccc(/C(=C(\C)c2ccc(Cl)cc2)c2ccc(OCCN(CC)CC)cc2)cc1 | 67.1 | 101% | 85.7 | 77.8 | 26.4% | 58.3% | 86.4% | 58.4% | 41.2% | 4.94% (active) | 73.5% | 2.67% (active) | 49.3% | 65% | 49.7% | 62 | 84.9% | 72.3% | 6.29% (active) | -4.87% (active) |
| CN1CCN(Cc2ccc(NC(=O)c3cncc(C#Cc4cnccc4C#N)c3)cc2C(F)(F)F)CC1 | 49.2 | 40.4% | 99.4 | 76.8 | 59.2% | 36% | 66.7% | 90.4% | 101% | 24.6% | 65.3% | 8.21% (active) | 17.2% | 68.6% | 76.6% | 89.9 | 96.3% | 42% | 41.1% | 25.4% |
| C=C(C)C1CCC2(C)OC2C1 (stereo not given) | 111 | 98.8% | 94.9 | 94.6 | 103% | 117% | 105% | 127% | 98.7% | 142% | 122% | 135% | 95.7% | 102% | 204% | 115 | 96.7% | 103% | 132% | 108% |
| CNC(=O)c1cc(-n2ccc3cc(NC(=O)c4ccc(N5CCOCC5)c(C(F)(F)F)c4)ccc32)ccn1 | 64 | 51.7% | 91.5 | 62 | 68.4% | 60.5% | 52% | 46.3% | 47.8% | 42.9% | 76% | 25.5% | 73.9% | 77.7% | -2.7% (active) | 88.3 | -3.1% (active) | 30.6% | 84.3% | 62.4% |
| Nc1nc(-c2cccc3ccccc23)cc2ccccc12 | 11.1 | -7.36% (active) | 46.5 | 13.7 | 0.0786% (active) | 19% | -34.3% (active) | 28.7% | 20.9% | -18.4% (active) | 7.32% (active) | -43.8% (active) | 82.2% | 20.7% | -4.3% (active) | 23.7 | -50.2% (active) | -35.9% (active) | 56.6% | -29.5% (active) |

— PubChem BioAssay (NCI)
